# Experimental data: the supplement of paper PMC12669032
# Values without a mark were called inactive.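 The calls were made as follows: active = AUC reduced over 20% with Padj below 0.05 in at least 2 of 3 replicates; inactive = otherwise.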
# Experiments:
# Assay in all cases: growth AUC relative to DMSO control (median of replicates) (fraction); higher = more growth (less inhibition), active = hit call of the paper
# Details in all cases: 20 µM; 24 h
# Akkermansia muciniphila = test system: Akkermansia muciniphila
# Summary of the method: (§1)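 For each compound at 20 µM (1% DMSO), gut bacterial monocultures seeded at OD600 0.05 grew anaerobically in mGAM at 37 °C in round-bottom 96-well plates. Hourly OD600 readings over 24 h gave growth curves whose minimum OD was set to 0. Area under these curves was normalised to the plate median of solvent-only wells, or to row and column medians on the industrial chemical plate. Values are medians of three biological replicates grown on separate days.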
# Bacteroides caccae = test system: Bacteroides caccae
# Summary of the method: as §1
# Bacteroides clarus = test system: Bacteroides clarus
# Summary of the method: as §1
# Bacteroides dorei = test system: Bacteroides dorei
# Summary of the method: as §1
# Bacteroides stercoris = test system: Bacteroides stercoris
# Summary of the method: as §1
# [1] = test system: Bacteroides thetaiotaomicron
# Summary of the method: as §1
# Bacteroides uniformis = test system: Bacteroides uniformis
# Summary of the method: as §1
# [2] = test system: Bifidobacterium longum subsp. longum
# Summary of the method: as §1
# Clostridium difficile = test system: Clostridium difficile
# Summary of the method: as §1
# Collinsella aerofaciens = test system: Collinsella aerofaciens
# Summary of the method: as §1
# Coprococcus comes = test system: Coprococcus comes
# Summary of the method: as §1
# Escherichia coli ED1a = test system: Escherichia coli ED1a
# Summary of the method: as §1
# Escherichia coli IAI1 = test system: Escherichia coli IAI1
# Summary of the method: as §1
# Eubacterium rectale = test system: Eubacterium rectale
# Summary of the method: as §1
# [3] = test system: Fusobacterium nucleatum subsp. animalis
# Summary of the method: as §1
# Lactobacillus gasseri = test system: Lactobacillus gasseri
# Summary of the method: as §1
# Lactobacillus paracasei = test system: Lactobacillus paracasei
# Summary of the method: as §1
# Odoribacter splanchnicus = test system: Odoribacter splanchnicus
# Summary of the method: as §1
# [4] = test system: Parabacteroides distasonis
# Summary of the method: as §1
# Parabacteroides merdae = test system: Parabacteroides merdae
# Summary of the method: as §1
SMILES,growth AUC (Akkermansia muciniphila),growth AUC (Bacteroides caccae),growth AUC (Bacteroides clarus),growth AUC (Bacteroides dorei),growth AUC (Bacteroides stercoris),growth AUC [1],growth AUC (Bacteroides uniformis),growth AUC [2],growth AUC (Clostridium difficile),growth AUC (Collinsella aerofaciens),growth AUC (Coprococcus comes),growth AUC (Escherichia coli ED1a),growth AUC (Escherichia coli IAI1),growth AUC (Eubacterium rectale),growth AUC [3],growth AUC (Lactobacillus gasseri),growth AUC (Lactobacillus paracasei),growth AUC (Odoribacter splanchnicus),growth AUC [4],growth AUC (Parabacteroides merdae)
CNC(=O)O/N=C(\C)SC,0.938,0.99,0.981,1.03,1.06,0.988,0.988,0.91,0.999,1.03,0.981,0.979,1.01,1.01,0.985,1.02,0.967,0.992,0.986,1
CNc1cnn(-c2cccc(C(F)(F)F)c2)c(=O)c1Cl,0.94,0.979,1.02,1.01,0.914,0.994,0.991,0.989,0.937,1.03,0.978,0.99,0.981,0.995,0.946,0.975,0.943,0.992,1.01,0.989
O=P(O)(O)CCCl,1.07,0.964,1.02,0.986,1.08,1.01,1.03,1.07,0.959,0.973,1.06,1.02,1.02,1.22,1.04,0.975,1.01,1.12,1.01,1
COP(=S)(OC)Oc1c(Cl)cc(C)cc1Cl,0.999,0.966,0.993,0.964,0.958,1.01,0.97,0.98,0.985,0.975,0.99,0.983,0.99,1,0.971,0.925,1.06,0.97,0.96,0.998
COCc1c(F)c(F)c(COC(=O)[C@@H]2[C@@H](C=C(Cl)Cl)C2(C)C)c(F)c1F,1.07,0.953,1.03,1.01,1.29,1.03,0.969,1.03,0.994,1,0.981,1.03,1.02,1.09,1.09,1.03,1.04,1.03,1,1.01
CCCCN(CC)C(=O)SCCC,0.957,1.01,1.01,0.972,1.11,0.979,0.976,0.983,1.03,0.982,1.03,1.01,1.01,0.982,1.07,0.972,1.02,0.981,1.01,1.02
C#CCC1=C(C)C(OC(=O)C2C(C=C(C)C)C2(C)C)CC1=O (stereo not given),1.05,0.892,1.04,0.964,1.01,1.01,0.932,1.02,0.969,0.985,0.997,1.02,1,1.03,1.06,0.998,1,1.11,0.952,0.946
Clc1ccc(Cl)c(Cl)c1Cl,0.865,0.985,0.958,1.02,1.04,0.992,0.996,0.99,1,0.982,0.989,0.973,0.981,0.968,1.03,0.945,1.11,0.973,0.981,0.999
Oc1ccc(Cc2ccc(O)cc2)cc1,0.954,0.992,1.03,0.998,1.05,1.02,1.01,0.975,1.02,1.01,0.968,1.03,0.979,1.09,0.987,1.04,0.962,0.942,0.89,0.994
Cc1nnc(-c2ccccc2)c(=O)n1N,0.94,1.05,1,1,0.945,1.02,0.986,1.04,1,0.983,1,1,0.995,0.993,0.998,0.931,0.972,1.06,1,1.02
Cc1cnc2c(C(=O)O)c(Cl)ccc2c1,0.939,0.996,0.986,1.03,1.03,0.995,1.04,0.967,0.995,1.01,0.983,0.977,0.987,0.934,0.952,0.952,1.05,0.968,0.967,1.01
COc1nc(C)nc(NC(=O)NS(=O)(=O)c2ccccc2Cl)n1,0.942,1,0.959,0.99,0.929,0.958,1,0.938,1.02,1.04,0.971,0.982,0.988,0.986,1.02,1.07,1.01,0.952,1.01,0.979
CNC(=O)O/N=C/C(C)(C)S(C)=O (stereo not given),0.978,1.04,0.991,1.01,1.02,0.988,1.03,0.935,1.01,1.02,0.987,0.993,1,1.08,0.996,1.01,1.01,0.955,1.02,1
C[Si](Cn1cncn1)(c1ccc(F)cc1)c1ccc(F)cc1,0.895,0.891,0.907,0.854,0.952,0.895,0.913,0.923,1,0.931,0.412 (active),0.982,0.946,0.504 (active),0.9,1.04,0.925,0.925,0.915,0.964
Oc1ccccc1Cl,0.985,1.01,0.993,1.01,1.05,0.983,0.988,0.99,0.995,1,0.975,1.01,1.01,0.921,0.994,1.05,0.883,0.906,0.995,1
CCOP(=S)(NC(C)CC)Oc1cc(C)ccc1[N+](=O)[O-] (stereo not given),0.974,0.947,0.946,1.01,0.865,0.955,0.917,0.965,1.03,0.985,0.967,0.97,0.964,0.919,0.865,0.974,0.984,0.904,0.733 (active),0.967
